Shown are actives, neighbours in structure and some others; about 1.6% of the full set was active somewhere.
PERK inh = inhibitors of human PERK kinase | Q9NZJ5 | CHO PERK-DD fusion, SEAP luminescence translation reporter | inhibition, % at 5.6 µM | 220,000 compounds, 0.17% hits | AID 1416;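 active = inhibition above the mean inhibition of all tested compounds plus 3 SD, set separately per screening campaign, cut at about 2.9% in these data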;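 note: PERK kinase domain activated by AP20187 dimerizer at 100 nM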
PABP polyA inh = blocks human PABP binding to poly(A) RNA; P11940; fluorescence polarization; inhibition, % at 35 µM; 290,000 compounds, 1% hits;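 note: calls also rest on retests at 20 µM and on dose response follow-up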
MLLE-PAM2 inh = blocks PAM2 peptide binding to the PABP1 MLLE domain; P11940; GST-MLLE / FITC-PAM2 fluorescence polarization; inhibition, % at 20 µM; 360,000 compounds, 0.36% hits; AID 588489; in the data active = inhibition above about 35%, passing the limit was not always enough
eIF4H FP inh = inhibitors of RNA binding by human eIF4H. eIF4H fluorescence polarization binding assay. 290,000 compounds, 0.94% hits. inhibition, % at 35 µM. Q15056;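 note: calls also rest on retests at 20 µM and on dose response follow-up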
eIF4E-4G inh = eIF4E/eIF4G interaction inhibition in translation initiation; TR-FRET eIF4E-eIF4GI(517-606) binding, 2 h; P63073+Q04637; 220,000 compounds, 0.37% hits; AID 782; inhibition, % at 21.7 µM;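 active = inhibition above about 30%, limit read from the data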
Large screens that a line does not name were inactive; [ ] = another dose, or the depositor's remark. Unless noted, the rule behind the calls is not given here.

O=C(CCc1ccccc1)Nc1cc(NC(=O)CCc2ccccc2)cc(C(=O)O)c1	none
Cc1ccc(Cl)c(NC(=O)CSc2cccc[n+]2[O-])c1Cl	none (no result: PERK inh, PABP polyA inh, eIF4H FP inh, eIF4E-4G inh)
O=C1/C(=C\c2ccco2)NC(=S)N1c1ccccc1	PABP polyA inh 65
N#CC1=C2N=C(N)c3ccccc3N2C2=C(C(=O)CCC2)C1c1ccccc1F (stereo unspecified)	PABP polyA inh inconclusive, eIF4H FP inh inconclusive
CCC(C)Cn1c(S(=O)(=O)O)nc2ccccc21 (stereo unspecified)	none
CCc1ccc(N(C(C)=O)c2nc(CCl)cs2)cc1	none
COc1ccc(-c2nn3c(-c4ccco4)nnc3s2)cc1OC	none (no result: eIF4E-4G inh)
CC(C)OCCCNC(=O)C1CCC(=O)N1C1CCCC1 (stereo unspecified)	none
O=C(c1ccc(Br)cc1)c1cc(-c2ccccn2)c(N2CCOCC2)s1	none
O=C(CC1SC(=O)N(c2ccccc2)C1=O)Nc1ccccc1 (stereo unspecified)	MLLE-PAM2 inh 49.5
CC(=C/c1ccccc1)/C=N/n1c(-c2ccco2)n[nH]c1=S	none
COc1ccc2nc(N3CCCC3)c(C#N)cc2c1	PABP polyA inh inconclusive, eIF4H FP inh inconclusive
CC(=O)Nc1ccc(N=Cc2c(O)c(C(=O)Nc3ccccc3)cc3ccccc23)cc1	eIF4H FP inh inconclusive, eIF4E-4G inh 30 (no result: MLLE-PAM2 inh)
COc1ccccc1OCCCC(=O)NCc1ccco1	none
Cc1nnc(-c2ccco2)c2cn(-c3cccc(Br)c3)nc12	eIF4H FP inh 64
CC(=O)Nc1ccc(NC(=O)/C=C/c2ccc(Cl)cc2)cc1	none
O=C(O)C1CSC(c2ccncc2)N1 (stereo unspecified)	MLLE-PAM2 inh 37.8
COc1cc(NC(=S)Nc2ccc(OC(F)F)cc2)cc(OC)c1	MLLE-PAM2 inh 41
CC(NC(=O)Cn1cnc2c1c(=O)n(C)c(=O)n2C)c1ccccc1 (stereo unspecified)	PABP polyA inh 51
Cc1cc(C)cc(N2CN=c3s/c(=C\c4ccco4)c(=O)n3C2)c1	none
O=C(NC(=S)Nc1nc(-c2ccccc2)cs1)c1cccnc1	none
CNC(=O)C1CC(=O)N(CCc2ccccc2)C(=Nc2ccc(OC)cc2)S1 (stereo unspecified)	PABP polyA inh inconclusive
C=C(C)C(=O)Nc1cccc(C2=NOC3(C2)C[C@H](C(N)=O)N(C(=O)CC#N)C3)c1 (stereo partly specified)	eIF4H FP inh 89 (no result: PERK inh, MLLE-PAM2 inh)
CCOC(=O)C1CCN(C(=O)c2ccc3c(Cl)c4c(nc3c2)CCCC4)CC1	none (no result: PERK inh, eIF4E-4G inh)
S=c1nc2c(n[nH]1)c1ccccc1n2CCc1ccccc1	MLLE-PAM2 inh 38.7 (no result: PERK inh, eIF4E-4G inh)
CCOc1ccccc1C1CC(c2cccs2)=NN1S(C)(=O)=O (stereo unspecified)	none
CCC1(c2ccccc2)NC(=S)N(c2ccc(C)c(C)c2)N1 (stereo unspecified)	eIF4E-4G inh 52
O=C(C1CC(c2cccc(Br)c2)=NO1)N1CCc2ccccc2C1 (stereo unspecified)	eIF4H FP inh 53.2
Cc1nc(NC(=S)NC(=O)c2ccccc2)sc1C(=O)N(C)C	MLLE-PAM2 inh 42
CCCCCCCn1ccc(=N)cc1	PABP polyA inh 50, eIF4H FP inh 0.6
Oc1[nH]c(N=C2N=c3ccccc3=N2)c2ccccc12	PABP polyA inh 43.0, eIF4H FP inh 79.9
COCCn1c(C)cc(C(=O)CSc2ccc3ccccc3n2)c1C	PABP polyA inh 69, eIF4H FP inh 62
CCOC(=O)c1c(NC(C)=O)sc2c(OCC(O)CN(CC)CC)c(Br)ccc12 (stereo unspecified)	none
O=C(/C=C/c1ccco1)N(c1ccccn1)c1ccccn1	eIF4H FP inh 100.7, eIF4E-4G inh 34.4
CCN(CC)S(=O)(=O)c1ccc(C(=O)NCc2ccc3c(c2)cc(C)n3C)cc1	MLLE-PAM2 inh 46
NC1=CC(=O)c2cccc3cccc1c23	PABP polyA inh inconclusive, eIF4H FP inh inconclusive (no result: MLLE-PAM2 inh, eIF4E-4G inh)
Cc1cc(C)n(-c2nnc3n2N=C(c2ccccc2)CS3)n1	eIF4E-4G inh 42
O=C(COc1ncnc2ccccc12)N1CCN(C(=O)c2ccco2)CC1	none

Screening data: PubChem, several laboratories
